Rows were chosen to be rich in hits. Some 3.5% of all compounds tested hit in one or more screens of this group.
FBW7 act – human FBW7 E3 ligase activation, primary screen | 650,000 tested, 0.13% active | normalized activity (activation), % at 26.1 µM | AID 1259310 | AlphaScreen FBW7–phospho-cyclin E peptide binding, activator screen; in the data active = normalized activity above about 1.9%;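 also: purified mutant Fbw7 with reduced substrate affinity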
Target sequence (Q969H0 whole entry, looked up): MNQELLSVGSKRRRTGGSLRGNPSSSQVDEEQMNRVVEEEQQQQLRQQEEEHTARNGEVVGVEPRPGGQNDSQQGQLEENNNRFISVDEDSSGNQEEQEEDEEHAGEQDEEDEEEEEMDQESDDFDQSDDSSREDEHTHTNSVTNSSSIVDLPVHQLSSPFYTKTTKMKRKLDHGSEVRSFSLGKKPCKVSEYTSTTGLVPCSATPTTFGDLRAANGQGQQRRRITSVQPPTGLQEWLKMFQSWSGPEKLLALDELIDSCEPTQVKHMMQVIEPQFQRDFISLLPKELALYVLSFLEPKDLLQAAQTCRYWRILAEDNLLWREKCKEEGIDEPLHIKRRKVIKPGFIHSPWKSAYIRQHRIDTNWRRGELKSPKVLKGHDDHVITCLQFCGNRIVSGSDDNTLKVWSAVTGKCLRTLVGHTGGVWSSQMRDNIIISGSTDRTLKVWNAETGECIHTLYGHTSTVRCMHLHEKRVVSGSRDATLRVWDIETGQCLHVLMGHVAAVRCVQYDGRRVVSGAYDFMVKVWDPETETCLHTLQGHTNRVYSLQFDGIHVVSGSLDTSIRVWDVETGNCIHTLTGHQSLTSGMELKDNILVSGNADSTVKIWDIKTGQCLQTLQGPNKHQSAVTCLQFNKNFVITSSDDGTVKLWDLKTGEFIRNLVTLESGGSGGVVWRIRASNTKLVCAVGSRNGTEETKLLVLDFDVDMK
GPR151 ag – activates the human receptor GPR151; Q8TDV0; PathHunter beta-arrestin GPR151 cells, luminescence; AID 1508602; activation, % at 11.2 µM; 650,000 tested, 1% active; in the data active = activation above about 4.9%;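 also: 0% = median of compound wells and 100% = cells with positive control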
TEAD-YAP inh – TEAD-YAP interaction inhibition; HEK-TIYL cells, TEAD-Gal4/YAP UAS-luciferase luminescence; AID 1259422; 640,000 tested, 1.4% active; inhibition, % at 9.12 µM; in the data active = inhibition above about 32%;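 also: 0% = median of test compound wells and 100% = reference inhibitor wells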
MITF inh – inhibitors of human MITF | O75030 | AlphaScreen MITF homodimerization, bead proximity signal | inhibition, % at 2.6 µM | 650,000 tested, 0.91% active | AID 1259374; in the data active = inhibition above about 50%;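 also: 0% = vehicle wells with protein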
GPR151 conf act – confirmation of human GPR151 activators. shares compounds with GPR151 ag. GPR151 PathHunter beta-arrestin cells, luminescence, 90 min; % of EA-reagent control over plate median. activation, % at 11.2 µM. 6,700 tested, under 10 active;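 active = mean percent activation across replicates above the confirmation screen cutoff of 4.91%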
GPR119 counter – activates human GPR119 in a GPR151 counter-screen. shares compounds with GPR151 ag. 6,700 tested, 0.3% active. GPR119 PathHunter beta-arrestin cells, luminescence, 90 min; 0 = compound-well median, 100 = enzyme-acceptor control. AID 1508611. activation, % at 11.2 µM;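 active = mean percent activation in the counterscreen above 29.09%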;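 also: counterscreen on off-target GPR119 to flag nonselective hits from the GPR151 activator screen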
* marks the source's active call; other numbers are inactive results.

What do the screens show for `COC(C(=O)Nc1c(F)cccc1F)c1ccccc1` (stereo not given)?
FBW7 act: 0.5; GPR151 ag: 5.9*; TEAD-YAP inh: -0.9; MITF inh: 0.7; GPR151 conf act: -0.5; GPR119 counter: -7.7

What do the screens show for `Cc1ccc(NC(=O)c2cnc(N3CCN(c4ccccn4)CC3)c3ccccc23)cc1F`?
FBW7 act: 0.1; GPR151 ag: 10.3*; TEAD-YAP inh: 12.3; MITF inh: 2.2; GPR151 conf act: -0.7; GPR119 counter: -14.2

Results for COc1cccc(/C(C)=N/N2CCN(Cc3cccc4ccccc34)CC2)c1 ?
FBW7 act: -0.2; GPR151 ag: -0.7; TEAD-YAP inh: 8.5; MITF inh: 2.1

Results for CC(=O)Nc1ccc(C(=O)NCCNC(=O)Cc2ccc(F)cc2)cc1 ?
FBW7 act: -0.1; GPR151 ag: 5.5*; TEAD-YAP inh: -7.2; MITF inh: -9.7; GPR151 conf act: 0.7; GPR119 counter: 1.0

How did Nc1nonc1-c1noc(-c2ccccc2F)n1 do in these assays?
FBW7 act: 0.1; GPR151 ag: -1.5; TEAD-YAP inh: -41.1; MITF inh: 2.9

What do the screens show for `CCOC(=O)C1=C(C)Nc2nc3ccccc3n2C1c1ccc(SC)cc1` (stereo not given)?
FBW7 act: 0.1; GPR151 ag: -1.0; TEAD-YAP inh: -1.1; MITF inh: 6.8

What do the screens show for `CCOC(=O)Cc1c(C)nc2c(-c3ccccc3)c[nH]n2c1=O`?
FBW7 act: -0.3; GPR151 ag: 7.5*; TEAD-YAP inh: 7.9; MITF inh: 4.5; GPR151 conf act: -0.9; GPR119 counter: -8.8

Results for CCOC(=O)C1C(=O)CC(C)(O)C(C(=O)OCC)C1c1ccc2c(c1)OCO2 (stereo not given) ?
FBW7 act: 0.2; GPR151 ag: 5.1*; TEAD-YAP inh: -3.0; MITF inh: -1.5; GPR151 conf act: -0.7; GPR119 counter: -6.1

How did CCOC(=O)CNC(=O)c1sc2cc(C)ccc2c1Cl do in these assays?
FBW7 act: 0.5; GPR151 ag: -1.0; TEAD-YAP inh: 12.4; MITF inh: 14.8

Results for Cc1cc(C(=O)O/N=C(\N)c2ccc(Cl)cc2)ccc1[N+](=O)[O-] ?
FBW7 act: 0.1; GPR151 ag: -1.0; TEAD-YAP inh: -5.2; MITF inh: -7.1

Results for O=C(N/N=C/c1ccccc1F)c1cccnc1 ?
FBW7 act: 0.4; GPR151 ag: 7.1*; TEAD-YAP inh: -3.1; MITF inh: 12.9; GPR151 conf act: -0.8; GPR119 counter: -6.1

What do the screens show for `O=C(Cc1ccccc1F)N1CCCC1c1nc2ccccc2[nH]1` (stereo not given)?
FBW7 act: -0.3; GPR151 ag: 0.1; TEAD-YAP inh: 2.0; MITF inh: -8.3

How did CCN1CCCC(NC(=O)Cc2c[nH]c3ccccc23)C1 (stereo not given) do in these assays?
FBW7 act: -0.1; GPR151 ag: 0.7; TEAD-YAP inh: -2.9; MITF inh: 9.4

Results for COc1ccccc1/C=N/NC(=O)c1ccc(NC(=O)c2ccc(F)cc2)cc1 ?
FBW7 act: 0.1; GPR151 ag: 0.6; TEAD-YAP inh: 0.0; MITF inh: 20.6

Results for CCOc1c(Br)ccc2c1sc1nc[nH]c(=O)c12 ?
FBW7 act: -0.2; GPR151 ag: 0.0; TEAD-YAP inh: 4.0; MITF inh: -1.0

Results for CCOc1ccc(Br)cc1C(=O)N/N=C/c1ccc([N+](=O)[O-])cc1 ?
FBW7 act: -0.1; GPR151 ag: 7.3*; TEAD-YAP inh: 0.3; MITF inh: 1.6; GPR151 conf act: 0.6; GPR119 counter: -4.4

Results for CC(C)Oc1ccc(C2CC(=O)NC3=C2C(=O)CCC3)cc1 (stereo not given) ?
FBW7 act: -0.1; GPR151 ag: 0.7; TEAD-YAP inh: 7.6; MITF inh: 7.5

How did COc1cc2nc(-c3ccc(C(=O)NC4CC4)cc3)nc(NCc3ccccc3)c2cc1OC do in these assays?
FBW7 act: -0.1; GPR151 ag: 1.0; TEAD-YAP inh: -0.6; MITF inh: 0.3

What do the screens show for `CCCC(=O)Nc1ccc(NC(=O)c2cnccn2)cn1`?
FBW7 act: 0.6; GPR151 ag: 8.0*; TEAD-YAP inh: -9.2; MITF inh: -8.0; GPR151 conf act: -1.0; GPR119 counter: -5.7

How did Cc1nc2sc(C(=O)c3ccc(Br)cc3)c(N)c2c(C)c1CC(=O)c1ccccc1 do in these assays?
FBW7 act: -0.1; GPR151 ag: 7.0*; TEAD-YAP inh: -0.8; MITF inh: -1.5; GPR151 conf act: 0.4; GPR119 counter: -11.1

How did CCOc1cc(CN2CCN(C(=O)c3cccc(F)c3)CC2)ccc1OC do in these assays?
FBW7 act: 0.0; GPR151 ag: 0.9; TEAD-YAP inh: 6.5; MITF inh: 46.9

What do the screens show for `COc1ccc(C2CC(C(F)(F)F)n3nc(C(=O)Nc4cccc(C(F)(F)F)c4)cc3N2)cc1` (stereo not given)?
FBW7 act: -0.1; GPR151 ag: 0.1; TEAD-YAP inh: 0.2; MITF inh: -5.9

What do the screens show for `COc1ccc(CNC(=O)C(C(=O)c2ccc(F)cc2)n2cc(C)ccc2=O)cc1` (stereo not given)?
FBW7 act: 0.0; GPR151 ag: 1.8; TEAD-YAP inh: 7.5; MITF inh: 1.8

Results for O=Cc1cn(CC(=O)NCCc2ccccc2)c2ccccc12 ?
FBW7 act: 0.0; GPR151 ag: 7.0*; TEAD-YAP inh: 12.7; MITF inh: -3.8; GPR151 conf act: -0.7; GPR119 counter: -7.7

Results for COc1ccc(-c2nc3c(c4c2C[C@H](c2ccccc2)OC4)CN(C(=O)N[C@@H](C)C(=O)OC(C)C)CC3)c(C)c1 ?
FBW7 act: 0.1; GPR151 ag: 6.2*; MITF inh: -12.2; GPR151 conf act: -0.2; GPR119 counter: 3.3

What do the screens show for `O=C(O)c1ccc(NS(=O)(=O)/C=C/c2ccccc2)cc1`?
FBW7 act: 0.3; GPR151 ag: 7.0*; TEAD-YAP inh: -1.2; MITF inh: 15.4; GPR151 conf act: -0.7; GPR119 counter: -8.7

Results for N#CC1=C(N)Oc2ccc3ccc(O)cc3c2C1c1cccnc1 (stereo not given) ?
FBW7 act: -0.1; GPR151 ag: -0.4; TEAD-YAP inh: 3.9; MITF inh: 1.3

How did Cc1ccc(N2NC(=O)/C(=C/c3cc([N+](=O)[O-])ccc3O)C2=O)cc1C do in these assays?
FBW7 act: 0.1; GPR151 ag: -1.2; TEAD-YAP inh: -2.8; MITF inh: -28.7

How did CCCN(CCC)CCCNC(=O)C(=O)Nc1ccc(C)cc1 do in these assays?
FBW7 act: 0.2; GPR151 ag: 0.0; TEAD-YAP inh: 2.6; MITF inh: 5.2

What do the screens show for `Cc1ccc2cc(C#N)c(N3CCCN(C(=O)c4ccco4)CC3)nc2c1C`?
FBW7 act: 0.1; GPR151 ag: -1.4; TEAD-YAP inh: 3.6; MITF inh: 4.1

How did CN1C(=O)c2cccc(NC(=O)c3ccc(Oc4ccccc4)cc3)c2C1=O do in these assays?
FBW7 act: 0.0; GPR151 ag: -0.3; TEAD-YAP inh: 11.9; MITF inh: 8.7
